# ± gives the standard deviation.
# T1: HaloTag-ATRX ADD domain (163-292)
# T1 chain: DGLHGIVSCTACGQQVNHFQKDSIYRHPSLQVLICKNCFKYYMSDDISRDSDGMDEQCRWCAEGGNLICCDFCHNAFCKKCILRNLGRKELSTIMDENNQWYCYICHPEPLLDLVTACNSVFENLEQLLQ
# Legend:
# Experiment in all cases: peptide microarray binding signal (635 nm), min-max normalized on array (fraction of array maximum); higher = stronger binding
# [1] = target: T1, HaloTag-ATRX ADD domain (163-292)
# Summary of the method: (§1)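 An Axon GenePix 4000B scanned the arrays at 635 nm for signal and at 532 nm to catch misprints. Those arrays held histone 13-mer peptide–cellulose conjugates printed in triplicate on nitrocellulose with a Cy3 tracer, blocked overnight at 4°C and probed for 1 h at 4°C with biotin-labelled HaloTag reader fusions (10 nM to 1 μM) plus streptavidin-Alexa Fluor 647 or with rabbit histone antibodies (1:10,000 to 1:2,000) plus anti-rabbit Alexa 647. Each binding signal is a triplicate-spot mean intensity, scaled min-max within its library.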
# [2] = target: HaloTag-ING2 PHD (mouse Ing2 200-280)
# Summary of the method: as §1
# [3] = target: anti-H3K4me3 antibody ab8580
# Summary of the method: as §1
# [4] = target: anti-H3K9me3 antibody ab8898
# Summary of the method: as §1
# [5] = peptide region: H3 73-85, peptide modifications: H3T80ph, binder concentration: 1:2,000 dilution
# [6] = peptide region: H3 73-85, peptide modifications: H3T80ph, binder concentration: 1:10,000 dilution
# [7] = peptide region: H3 112-124, binder concentration: 1:2,000 dilution
# [8] = peptide region: H3 112-124, binder concentration: 1:10,000 dilution
# [9] = peptide region: H3 112-124, peptide modifications: H3K115ac H3K122ac, binder concentration: 1:2,000 dilution
# [10] = peptide region: H3 112-124, peptide modifications: H3K115ac H3K122ac, binder concentration: 1:10,000 dilution
# [11] = peptide region: H3 112-124, peptide modifications: H3K115ac H3K122me1, binder concentration: 1:2,000 dilution
# [12] = peptide region: H3 112-124, peptide modifications: H3K115ac H3K122me1, binder concentration: 1:10,000 dilution
# [13] = peptide region: H3 112-124, peptide modifications: H3K115me1, binder concentration: 1:2,000 dilution
# [14] = peptide region: H3 112-124, peptide modifications: H3K115me1, binder concentration: 1:10,000 dilution
# [15] = peptide region: H3 112-124, peptide modifications: H3K115ac H3R116me2s, binder concentration: 1:2,000 dilution
# [16] = peptide region: H3 112-124, peptide modifications: H3K115ac H3R116me2s, binder concentration: 1:10,000 dilution
# [17] = peptide region: H3 112-124, peptide modifications: H3K115ac H3K122me2, binder concentration: 1:2,000 dilution
# [18] = peptide region: H3 112-124, peptide modifications: H3K115ac H3K122me2, binder concentration: 1:10,000 dilution
# [19] = peptide region: H3 73-85, peptide modifications: H3K79me3 H3T80ph, binder concentration: 1:2,000 dilution
# [20] = peptide region: H3 73-85, peptide modifications: H3K79me3 H3T80ph, binder concentration: 1:10,000 dilution
# [21] = peptide region: H3 73-85, peptide modifications: H3K79me3, binder concentration: 1:2,000 dilution
# [22] = peptide region: H3 73-85, peptide modifications: H3K79me3, binder concentration: 1:10,000 dilution
# [23] = peptide region: H3 112-124, peptide modifications: H3K115me1 H3R116cit, binder concentration: 1:2,000 dilution
# [24] = peptide region: H3 112-124, peptide modifications: H3K115me1 H3R116cit, binder concentration: 1:10,000 dilution
binder,measurement,setting,value
EIAQDFKTDLRFQ [H3 73-85 E I A Q D F K Tph D L R F Q],peptide microarray binding signal,"[1]; peptide region: H3 73-85, peptide modifications: H3T80ph, binder concentration: 50 nM",0.00129 ± 3.8e-05
same,peptide microarray binding signal,"[1]; peptide region: H3 73-85, peptide modifications: H3T80ph, binder concentration: 500 nM",0.00386 ± 0.00022
same,peptide microarray binding signal,"[2]; peptide region: H3 73-85, peptide modifications: H3T80ph, binder concentration: 10 nM",0.00406 ± 0.00014
same,peptide microarray binding signal,"[2]; peptide region: H3 73-85, peptide modifications: H3T80ph, binder concentration: 100 nM",0.000921
same,peptide microarray binding signal,[3]; [5],0.000547 ± 3.5e-05
same,peptide microarray binding signal,[3]; [6],0.000685 ± 7.2e-06
same,peptide microarray binding signal,[4]; [5],0.00186 ± 2e-05
same,peptide microarray binding signal,[4]; [6],0.00127 ± 4.6e-05
IHAKRVTIMPKDI [H3 112-124 I H A K R V T I M P K D I],peptide microarray binding signal,"[1]; peptide region: H3 112-124, binder concentration: 50 nM",0.00972 ± 0.00063
same,peptide microarray binding signal,"[1]; peptide region: H3 112-124, binder concentration: 500 nM",0.0345 ± 0.00086
same,peptide microarray binding signal,"[2]; peptide region: H3 112-124, binder concentration: 10 nM",0.0135 ± 0.0014
same,peptide microarray binding signal,"[2]; peptide region: H3 112-124, binder concentration: 100 nM",0.0205 ± 0.0093
same,peptide microarray binding signal,[3]; [7],0.00261 ± 0.00029
same,peptide microarray binding signal,[3]; [8],0.001883 ± 1.8e-05
same,peptide microarray binding signal,[4]; [7],0.00415 ± 0.00045
same,peptide microarray binding signal,[4]; [8],0.00167 ± 2.8e-05
IHAKRVTIMPKDI [H3 112-124 I H A Kac R V T I M P Kac D I],peptide microarray binding signal,"[1]; peptide region: H3 112-124, peptide modifications: H3K115ac H3K122ac, binder concentration: 50 nM",0.00947 ± 0.0003
same,peptide microarray binding signal,"[1]; peptide region: H3 112-124, peptide modifications: H3K115ac H3K122ac, binder concentration: 500 nM",0.0259 ± 0.00095
same,peptide microarray binding signal,"[2]; peptide region: H3 112-124, peptide modifications: H3K115ac H3K122ac, binder concentration: 10 nM",0.0323 ± 0.0014
same,peptide microarray binding signal,"[2]; peptide region: H3 112-124, peptide modifications: H3K115ac H3K122ac, binder concentration: 100 nM",0.0605 ± 0.013
same,peptide microarray binding signal,[3]; [9],0.00336 ± 0.0003
same,peptide microarray binding signal,[3]; [10],0.00417 ± 0.0002
same,peptide microarray binding signal,[4]; [9],0.00288 ± 0.00013
same,peptide microarray binding signal,[4]; [10],0.00242 ± 9.5e-05
IHAKRVTIMPKDI [H3 112-124 I H A Kac R V T I M P Kme D I],peptide microarray binding signal,"[1]; peptide region: H3 112-124, peptide modifications: H3K115ac H3K122me1, binder concentration: 50 nM",0.00809 ± 8.8e-05
same,peptide microarray binding signal,"[1]; peptide region: H3 112-124, peptide modifications: H3K115ac H3K122me1, binder concentration: 500 nM",0.0164 ± 0.00068
same,peptide microarray binding signal,"[2]; peptide region: H3 112-124, peptide modifications: H3K115ac H3K122me1, binder concentration: 10 nM",0.0183 ± 0.00056
same,peptide microarray binding signal,"[2]; peptide region: H3 112-124, peptide modifications: H3K115ac H3K122me1, binder concentration: 100 nM",0.0281 ± 0.0012
same,peptide microarray binding signal,[3]; [11],0.00164 ± 0.00014
same,peptide microarray binding signal,[3]; [12],0.002054 ± 1.9e-05
same,peptide microarray binding signal,[4]; [11],0.00136 ± 6.1e-05
same,peptide microarray binding signal,[4]; [12],0.00138 ± 1.4e-05
IHAKRVTIMPKDI [H3 112-124 I H A Kme R V T I M P K D I],peptide microarray binding signal,"[1]; peptide region: H3 112-124, peptide modifications: H3K115me1, binder concentration: 50 nM",0.00774 ± 0.00015
same,peptide microarray binding signal,"[1]; peptide region: H3 112-124, peptide modifications: H3K115me1, binder concentration: 500 nM",0.0198 ± 0.0023
same,peptide microarray binding signal,"[2]; peptide region: H3 112-124, peptide modifications: H3K115me1, binder concentration: 10 nM",0.00668 ± 0.00016
same,peptide microarray binding signal,"[2]; peptide region: H3 112-124, peptide modifications: H3K115me1, binder concentration: 100 nM",0.0314 ± 0.0099
same,peptide microarray binding signal,[3]; [13],0.00168 ± 0.00023
same,peptide microarray binding signal,[3]; [14],0.001997 ± 1.8e-05
same,peptide microarray binding signal,[4]; [13],0.0034 ± 0.00038
same,peptide microarray binding signal,[4]; [14],0.00236 ± 0.00015
IHAKRVTIMPKDI [H3 112-124 I H A Kac Rme2s V T I M P K D I],peptide microarray binding signal,"[1]; peptide region: H3 112-124, peptide modifications: H3K115ac H3R116me2s, binder concentration: 50 nM",0.005956 ± 4.1e-05
same,peptide microarray binding signal,"[1]; peptide region: H3 112-124, peptide modifications: H3K115ac H3R116me2s, binder concentration: 500 nM",0.0125 ± 0.0017
same,peptide microarray binding signal,"[2]; peptide region: H3 112-124, peptide modifications: H3K115ac H3R116me2s, binder concentration: 10 nM",0.0167 ± 0.0042
same,peptide microarray binding signal,"[2]; peptide region: H3 112-124, peptide modifications: H3K115ac H3R116me2s, binder concentration: 100 nM",0.0203 ± 0.0028
same,peptide microarray binding signal,[3]; [15],0.00436 ± 0.00063
same,peptide microarray binding signal,[3]; [16],0.00576 ± 0.00047
same,peptide microarray binding signal,[4]; [15],0.00375 ± 0.00054
same,peptide microarray binding signal,[4]; [16],0.00398 ± 0.00024
IHAKRVTIMPKDI [H3 112-124 I H A Kac R V T I M P Kme2 D I],peptide microarray binding signal,"[1]; peptide region: H3 112-124, peptide modifications: H3K115ac H3K122me2, binder concentration: 50 nM",0.00668 ± 0.00012
same,peptide microarray binding signal,"[1]; peptide region: H3 112-124, peptide modifications: H3K115ac H3K122me2, binder concentration: 500 nM",0.0132 ± 0.00064
same,peptide microarray binding signal,"[2]; peptide region: H3 112-124, peptide modifications: H3K115ac H3K122me2, binder concentration: 10 nM",0.0198 ± 0.004
same,peptide microarray binding signal,"[2]; peptide region: H3 112-124, peptide modifications: H3K115ac H3K122me2, binder concentration: 100 nM",0.0271 ± 0.0018
same,peptide microarray binding signal,[3]; [17],0.00159 ± 0.00013
same,peptide microarray binding signal,[3]; [18],0.00211 ± 5.8e-05
same,peptide microarray binding signal,[4]; [17],0.00169 ± 0.00021
same,peptide microarray binding signal,[4]; [18],0.00133 ± 4e-05
EIAQDFKTDLRFQ [H3 73-85 E I A Q D F Kme3 Tph D L R F Q],peptide microarray binding signal,"[1]; peptide region: H3 73-85, peptide modifications: H3K79me3 H3T80ph, binder concentration: 50 nM",0.001066 ± 5.3e-06
same,peptide microarray binding signal,"[1]; peptide region: H3 73-85, peptide modifications: H3K79me3 H3T80ph, binder concentration: 500 nM",0.0021 ± 0.00018
same,peptide microarray binding signal,"[2]; peptide region: H3 73-85, peptide modifications: H3K79me3 H3T80ph, binder concentration: 10 nM",0.00221 ± 6.6e-05
same,peptide microarray binding signal,"[2]; peptide region: H3 73-85, peptide modifications: H3K79me3 H3T80ph, binder concentration: 100 nM",0.00333 ± 0.0011
same,peptide microarray binding signal,[3]; [19],0.000887 ± 9.8e-05
same,peptide microarray binding signal,[3]; [20],0.00183 ± 0.00035
same,peptide microarray binding signal,[4]; [19],0.0135 ± 0.0079
same,peptide microarray binding signal,[4]; [20],0.00577 ± 0.0016
EIAQDFKTDLRFQ [H3 73-85 E I A Q D F Kme3 T D L R F Q],peptide microarray binding signal,"[1]; peptide region: H3 73-85, peptide modifications: H3K79me3, binder concentration: 50 nM",0.0032 ± 3.5e-05
same,peptide microarray binding signal,"[1]; peptide region: H3 73-85, peptide modifications: H3K79me3, binder concentration: 500 nM",0.0059 ± 0.0008
same,peptide microarray binding signal,"[2]; peptide region: H3 73-85, peptide modifications: H3K79me3, binder concentration: 10 nM",0.00483 ± 8.8e-05
same,peptide microarray binding signal,"[2]; peptide region: H3 73-85, peptide modifications: H3K79me3, binder concentration: 100 nM",0.00723 ± 0.00027
same,peptide microarray binding signal,[3]; [21],0.00851 ± 0.00073
same,peptide microarray binding signal,[3]; [22],0.0112 ± 0.0053
same,peptide microarray binding signal,[4]; [21],0.227 ± 0.017
same,peptide microarray binding signal,[4]; [22],0.201 ± 0.042
IHAKRVTIMPKDI [H3 112-124 I H A Kme Rcit V T I M P K D I],peptide microarray binding signal,"[1]; peptide region: H3 112-124, peptide modifications: H3K115me1 H3R116cit, binder concentration: 50 nM",0.00947 ± 0.0002
same,peptide microarray binding signal,"[1]; peptide region: H3 112-124, peptide modifications: H3K115me1 H3R116cit, binder concentration: 500 nM",0.0238 ± 0.00041
same,peptide microarray binding signal,"[2]; peptide region: H3 112-124, peptide modifications: H3K115me1 H3R116cit, binder concentration: 10 nM",0.0192 ± 0.00041
same,peptide microarray binding signal,"[2]; peptide region: H3 112-124, peptide modifications: H3K115me1 H3R116cit, binder concentration: 100 nM",0.037 ± 0.0012
same,peptide microarray binding signal,[3]; [23],0.00225 ± 5.2e-05
same,peptide microarray binding signal,[3]; [24],0.00434 ± 0.00036
same,peptide microarray binding signal,[4]; [23],0.00249 ± 6.3e-05
same,peptide microarray binding signal,[4]; [24],0.00248 ± 5.9e-05

# — the supplement of paper PMC4022240
